Most compounds without a hit are left out; they make up all but 3.4% or so of the library.
FBW7 act – human FBW7 E3 ligase activation, primary screen; AlphaScreen FBW7–phospho-cyclin E peptide binding, activator screen; actives 0.13% (n = 650,000); normalized activity (activation), % at 26.1 µM; Q969H0; in the data active = normalized activity above about 1.9%;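 note: purified mutant Fbw7 with reduced substrate affinity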
MITF primary – human MITF inhibition, primary screen | actives 0.91% (n = 650,000) | AlphaScreen MITF homodimerization, bead proximity signal | inhibition, % at 2.6 µM; in the data active = inhibition above about 50%
GPR151 activ – human GPR151 activation; PathHunter beta-arrestin GPR151 cells, luminescence; actives 1% (n = 650,000); activation, % at 11.2 µM; in the data active = activation above about 4.9%
Target sequence (Q8TDV0 whole entry, looked up): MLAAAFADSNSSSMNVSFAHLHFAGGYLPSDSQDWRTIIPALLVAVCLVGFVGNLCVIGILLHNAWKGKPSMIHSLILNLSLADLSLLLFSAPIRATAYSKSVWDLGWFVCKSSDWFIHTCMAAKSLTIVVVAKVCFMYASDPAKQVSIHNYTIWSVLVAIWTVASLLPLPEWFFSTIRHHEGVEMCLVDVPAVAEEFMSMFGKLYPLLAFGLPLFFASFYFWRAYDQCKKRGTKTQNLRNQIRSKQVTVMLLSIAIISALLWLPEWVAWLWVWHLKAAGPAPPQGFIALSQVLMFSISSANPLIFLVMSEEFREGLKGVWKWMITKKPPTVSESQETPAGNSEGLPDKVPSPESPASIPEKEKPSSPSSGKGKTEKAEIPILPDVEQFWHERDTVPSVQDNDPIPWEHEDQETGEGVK
TEAD-YAP block – TEAD-YAP interaction inhibition; HEK-TIYL cells, TEAD-Gal4/YAP UAS-luciferase luminescence; inhibition, % at 9.12 µM; actives 1.4% (n = 640,000); in the data active = inhibition above about 32%
Each line names hits and unclear results; the compound was inactive in the other large screens.

OCc1ccccc1-c1cnn2c(N3CCOCC3)ccnc12	TEAD-YAP block 94
NNc1nc(Nc2ccccc2)nc(Nc2ccccc2)n1	TEAD-YAP block 35
CCOc1ccc(/C=C2\C(=O)N(c3ccc(C)c(C)c3)C(C)=C2C(=O)OC)cc1	none
O=C(COC(=O)Cn1c2ccccc2c(=O)c2ccccc21)NC1CCCCC1	none
COc1ccc(C(=O)Nn2c(SCc3ccc(F)cc3)nc3ccccc3c2=O)cc1	TEAD-YAP block 52
O=C(NCC1Cc2cc(-c3cncnc3)ccc2O1)c1ccoc1 (stereo not drawn)	none
CC1(C)CC(=O)C2=C(C1)NC(=S)NC2c1ccccc1 (stereo not drawn)	TEAD-YAP block 55
CCN1/C(=C/C(C)=C/c2sc3ccccc3[n+]2CCO)Sc2ccccc21	TEAD-YAP block 39
Cc1cc(C)nc(/N=C(\N)Nc2ccccc2)n1	none
O=C(Nc1nnc(C(F)(F)F)s1)c1c(Cl)cccc1Cl	none
CCCCCC(O)CCC(=O)NNC(=S)Nc1ccccc1 (stereo not drawn)	none
CC1CCCN(C2=NC(=O)/C(=C\c3ccc(N(C)C)cc3)S2)C1 (stereo not drawn)	TEAD-YAP block 59.0
COc1ccc(S(=O)(=O)N(CC(=O)NC2CCCCC2)Cc2ccccc2)cc1OC	none
CNC(=O)C(=O)c1c(C)n(C)c2ccccc12	none
CCc1ccc(CN2CCC(C(=O)N3CCN(CC)CC3)CC2)cc1	none
O=C(OCc1ccc(Cl)cc1Cl)c1ccco1	none
CN(C)c1ccc(N=Cc2c[nH]c3ccccc23)cc1	TEAD-YAP block 68
NC(=O)c1ccc(Nc2cc(-c3ccccc3)ccn2)cc1	none
NC(=O)c1ccc(N=Cc2cc(Br)ccc2O)cc1	none
c1cc(-c2cnc3ccc(NCc4ccc5c(c4)OCO5)nn23)ccn1	TEAD-YAP block 47
Oc1c(C(Nc2nccs2)c2cccs2)ccc2cccnc12 (stereo not drawn)	none
c1cc(-c2ccc3cnc(Nc4ccc(-n5cnc(N6CCOCC6)n5)cc4)nc3c2)ccn1	none
CCCNc1nc(Nc2cccnc2)nc2c1ncn2-c1ccsc1	TEAD-YAP block 61
N/C(=N\c1nc(C(F)(F)F)cc(=O)[nH]1)Nc1ccc(I)cc1	TEAD-YAP block 45
O=C(COc1ccc(Br)cc1)Nc1ccccn1	TEAD-YAP block 62
COCCNc1nc(-c2ccccc2)nc2ccccc12	none
O=C1CCCN1c1ccc(NS(=O)(=O)c2ccc(F)cc2)cc1	none
COc1ccccc1NC(=O)C1=C(C)Nc2nc(CCCO)nn2C1c1cccs1 (stereo not drawn)	none
CCSCCOC(=O)C1=C(C)NC2=C(C(=O)C(C(=O)OC)C(C)C2)C1c1c(F)cccc1Cl (stereo not drawn)	FBW7 act 1.9
CC1CCCCC1Nc1ccc([N+](=O)[O-])cc1C#N (stereo not drawn)	none
Cc1ccccc1NC(=O)c1c(Cl)nc(Cl)c(Cl)c1Cl	TEAD-YAP block 64
CS(=O)(=O)c1ccc(Sc2nc3ccccc3s2)c([N+](=O)[O-])c1	TEAD-YAP block 64
CCOc1ccc(NC(=O)CSc2nc3n[nH]c(C)c3c(=N)n2-c2cccc(OC)c2)cc1	TEAD-YAP block 33
CCOc1cc(CO)cc(Cl)c1OCC(=O)Nc1ccccc1OC	none
COc1ccc(S(=O)(=O)N(CC(=O)N2CCN(c3ccccc3OC)CC2)c2ccc(Cl)cc2)cc1	none
Cc1cc(Br)c(S(=O)(=O)N2CCC(C)CC2)cc1C	FBW7 act 2.1
CC(C)(C)N1C(=O)C2C3CC(C2C1=O)C1C3N=NN1c1ccccc1[N+](=O)[O-] (stereo not drawn)	none
Cc1ccc([N+](=O)[O-])c(OCCN2CCNCC2)c1	none
COc1cc(-c2cnn3ccc(Nc4cc(OC)c(OC)c(OC)c4)nc23)ccc1O	TEAD-YAP block 71
Oc1ccc(CCNc2cc(Nc3ncccn3)ncn2)cc1	TEAD-YAP block 42.3
CC(=O)N1CCc2c(sc(NC(=O)C3CCCCC3)c2C#N)C1	none
O=C(O)CCCN1C(=O)/C(=C/c2ccccc2F)SC1=S	TEAD-YAP block 54
CC(C)[C@@H](CO)Nc1ccc2ncc(-c3cccc4ccccc34)n2n1	none
Cc1cccc(OCc2nc3ccc(-c4ccnc(N)n4)cc3[nH]2)c1	TEAD-YAP block 57
C=C(C)CN(CC)Cc1ccc(C(=O)NCC2(O)CCCCC2)c(=O)[nH]1	none
CCOC(=O)c1ccc(NC(=O)c2ccc(CS(=O)c3ccc(Cl)cc3)o2)cc1 (stereo not drawn)	TEAD-YAP block 32
c1ccc(CN2CCC(Nc3nc(Nc4ccc(-n5ccnc5)cc4)nc4c3ncn4-c3ccsc3)CC2)cc1	TEAD-YAP block 42
O=[N+]([O-])c1cc(Cl)c(Sc2nc3ccccc3s2)c(Cl)c1	TEAD-YAP block 49
O=C(NC1CC1)c1ccc2c(c1)NC(=O)C(CSCc1ccc(F)cc1)N2 (stereo not drawn)	none
O=C(Nc1ccc(Cl)cc1)c1ccc(NCCN2C(=O)CCC2=O)c([N+](=O)[O-])c1	none
c1ccc(-n2cnc3c(NCCN4CCOCC4)nc(NCCN4CCOCC4)nc32)cc1	none
COc1cccc(Cn2ccn(-c3cccc(Cl)c3)c(=O)c2=O)c1	TEAD-YAP block 52.7
CCOC(=O)C1CCCN(c2cc(Nc3ccc(OCC)cc3)c3c4c(onc24)-c2ccccc2C3=O)C1 (stereo not drawn)	none
c1ccc(Oc2nc(NCCN3CCOCC3)c3ncn(-c4ccccc4)c3n2)cc1	TEAD-YAP block 34
CCS(=O)(=O)N1CCN(S(=O)(=O)c2ccccc2[N+](=O)[O-])CC1	none
COc1cc(/C=C\C(=O)Nc2c3c(nn2C(C)(C)C)CSC3)cc(OC)c1OC	none
COc1ccc(-n2cc(-c3ccccc3)c3c(Nc4cccc(F)c4)ncnc32)cc1	none
O=C(NCCOc1ccccc1)c1cccc(Nc2ccc(N3CCOCC3)cc2)n1	TEAD-YAP block 47
Cc1cc(C=C2C(=O)NC(=S)NC2=O)c(C)n1-c1cccc(C(=O)O)c1	MITF primary 78
Cc1nc2nc(-c3cccs3)cn2nc1C	none
C#CCN(C)C(=O)c1c(C)nc2sccn12	FBW7 act 1.9
O=C(CN1C(=O)C2C3C=CC(C3)C2C1=O)NCc1ccccc1 (stereo not drawn)	none
Clc1cccc(-c2cnc3ccc(NC4CCOCC4)nn23)c1	TEAD-YAP block 34
COc1ccc(CN2CCN(Cc3cccc(Br)c3)CC2)cc1OC	none
Cn1ccc2cc(Nc3nccc(-c4cncc(N5CCOCC5)c4)n3)ccc21	TEAD-YAP block 81
Cc1cc(NC(=O)c2ccccc2)ccc1O	TEAD-YAP block 73
O=C(c1ccc2c(c1)CCO2)N1CCC2(CC1)OCc1cc(Cl)ccc1O2	TEAD-YAP block 36.5
Cc1ccc(-c2c3c(nc4sc(C(N)=O)c(N)c24)CCCC3)o1	MITF primary 55.3
COc1cnc(Nc2ccc(N3CCOCC3)cc2)nc1Nc1ccccc1C(N)=O	TEAD-YAP block 55.3
Nc1c(Cl)cc(Cl)cc1C(=O)NO	none
COc1ccccc1C(=O)Nc1cc(-c2nc3cc(C(C)C)ccc3o2)ccc1Cl	TEAD-YAP block 35
CC(C)=CC(=O)Nc1ccc(S(N)(=O)=O)cc1	none

High-throughput results deposited in PubChem BioAssay by The Scripps Research Institute Molecular Screening Center.
